Assay [1] in a line: inhibitors of TNFa-induced NFkB p65 translocation, primary screen, imaging, HUVEC, MLSMR starter and 10KST1 sets (AID 438).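 Also: compound added about 3h40 before a 20 min TNFalpha stimulation.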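 As to inhibition: signal is the nuclear over cytoplasmic p65 intensity ratio per well.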 The following applies: HUVEC TNFa-induced p65 nuclear translocation; cell count: measured here: nuclei count (cytotoxicity indicator), at 2.08 µM; inhibition: at 2 µM, stronger effect = higher value, 0% TNFa-plus-vehicle, 100% no-TNFa wells.
Assay [2] in a line: inhibitors of mutant huntingtin aggregation, primary screen, imaging, exon1htt(103Q)mCFP cells, high-content imaging (AID 483;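 active = visual image review flags a hit and inhibition of aggregation exceeds 20%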;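 also: compound exposure lasted 3 days before fixation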;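 as to nuclei count: percent of the per-plate median nuclei count of sample wells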). The following applies: exon1htt(103Q)mCFP cell line, aggregate imaging, at 2 µM; inhibition of aggregation: stronger effect = higher value; nuclei count: measured here: cell count, toxicity.
A short description of assay [3]: inhibitors of E-selectin induction by TNFa, primary screen, imaging, HUVEC, immunofluorescence, MLSMR starter and 10KST1 sets (AID 487;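 active = visually confirmed hit in the image check and inhibition above 20%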;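 as to inhibition: signal is fraction of cell area covered by stained E-selectin grains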;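 as to nuclei count: 100% = median nuclei count of all wells on the same plate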). The note with it: HUVEC TNFalpha-induced E-selectin immunofluorescence imaging, at 2 µM; inhibition: stronger effect = higher value; nuclei count: measured here: cell number, toxicity.
Assay [4] deals with Voltage-gated potassium channel subunit beta-2 (Rattus norvegicus) (UniProt P62483). The experiment in a line: KvBeta enzyme negative modulators, primary screen, biochemical, NADPH fluorescence (AID 622;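 active = fluorescence slope higher than the sample average by over 3 SD, cut at about -0.22 in these data, passing the limit was not always enough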;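 also: slope of raw intensity against log time taken from 70 to 1610 s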). The note with it: recombinant KvBeta, 4-cyanobenzaldehyde reduction, at 10 µM, stronger effect = higher value.
Chain of Voltage-gated potassium channel subunit beta-2 (Rattus norvegicus) (P62483 whole entry, looked up): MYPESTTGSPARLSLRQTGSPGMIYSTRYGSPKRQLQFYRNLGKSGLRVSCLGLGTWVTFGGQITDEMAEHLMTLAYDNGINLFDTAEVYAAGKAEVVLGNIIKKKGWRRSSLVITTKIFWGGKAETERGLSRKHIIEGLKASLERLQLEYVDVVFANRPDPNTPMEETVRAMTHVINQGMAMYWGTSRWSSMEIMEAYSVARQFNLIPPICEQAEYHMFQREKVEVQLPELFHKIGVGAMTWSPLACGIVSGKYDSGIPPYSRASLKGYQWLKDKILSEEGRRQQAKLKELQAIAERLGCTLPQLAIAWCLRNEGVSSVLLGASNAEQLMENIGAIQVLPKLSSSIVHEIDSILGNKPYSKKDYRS
The target is the same in assay [5]. The experiment in a line: KvBeta positive modulators, primary screen, biochemical, NADPH fluorescence (AID 623;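 active = NADPH fluorescence slope more negative than the mean of all samples by about 3 SD, 99.7% confidence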;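 also: fluorescence intensity change per second fitted from 20 to 320 s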). The following applies: Recombinant KvBeta, NADPH fluorescence decrease slope, 10 min; at 10 µM; stronger effect = lower value.
The target of assay [6] is Alpha-2C adrenergic receptor (Homo sapiens) (UniProt P18825). The experiment in a line: modulators of alpha2C/GIRK thallium flux, primary screen, cell-based, HEK293 alpha2C/GIRK1/2 (AID 624;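 active = fluorescence slope after compound addition differing from the mean of all screened samples at 99.7% confidence, in either direction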;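 also: slope of fluorescence ratio to pre-addition baseline per second over 15 to 24 s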). The note with it: thallium flux BTC fluorescence, at 10 µM, actives lie on both sides.
Chain of Alpha-2C adrenergic receptor (Homo sapiens) (P18825 whole entry, looked up): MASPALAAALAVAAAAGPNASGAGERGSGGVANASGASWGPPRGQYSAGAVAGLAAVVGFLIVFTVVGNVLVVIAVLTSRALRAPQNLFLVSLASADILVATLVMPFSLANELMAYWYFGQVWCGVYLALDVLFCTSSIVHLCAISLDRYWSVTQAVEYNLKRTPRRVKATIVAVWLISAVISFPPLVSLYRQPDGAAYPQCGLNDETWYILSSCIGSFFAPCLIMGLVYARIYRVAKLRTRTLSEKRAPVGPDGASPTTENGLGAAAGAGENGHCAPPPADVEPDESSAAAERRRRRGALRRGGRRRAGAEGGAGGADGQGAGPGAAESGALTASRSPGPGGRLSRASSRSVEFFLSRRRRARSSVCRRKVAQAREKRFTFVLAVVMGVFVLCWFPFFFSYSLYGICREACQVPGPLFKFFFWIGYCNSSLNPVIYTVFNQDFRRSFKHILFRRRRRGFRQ
The nature of assay [7]: inhibitors of Sendai virus-induced IRF3 signaling, primary screen, TLR/RLR signaling modifier project, cell-based, Sendai virus stimulus, luciferase, 10K MLSCN set (AID 602276;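 active = inhibition at or above 50% at 10 µM; inactive = inhibition below 50%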;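 also: firefly luciferase from ISG56 promoter only with Renilla not read in this screen; 0% = Sendai virus plus DMSO and 100% = medium plus DMSO without virus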). The following applies: HEK293 RL24 IRF3 luciferase reporter, at 10 µM, stronger effect = higher value. For orientation: Reporter assays use an easily measured gene product as a stand-in for the process of interest.

Assay [8] in a line: inhibitors of poly I:C-induced TLR3 signaling, primary screen, cell-based, poly I:C stimulus, luciferase, 10K MLSCN set (AID 602277;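 active = inhibition of the reporter signal at or above 50%; inactive = inhibition below 50%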). The note with it: HEK293-TLR3 RL24 IRF3 luciferase reporter, at 10 µM, stronger effect = higher value.

The source made the active and inactive calls.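 The calls were made as follows, unless noted: active = inhibition above 20% together with a positive visual image hit; inconclusive = visual image hit but inhibition not above 20%; inactive = no visual image hit.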

In the case of `COc1ccc(S(=O)(=O)N2CCSC2c2ccccc2)cc1` (centres undefined), in assay [1], the cell count was 449. Besides, the inhibition (usually the relative decrease from the control value, in per cent) was -3.1% (inactive) in assay [1], -84.6% (inactive) in assay [3], -1.99% (inactive) in assay [7] and 22.7% (inactive) in assay [8]. Moreover, the inhibition of aggregation in assay [2] was -10.4% (inactive). Moreover, the nuclei count in assay [2] came out at 106%; in assay [3], 97.9%. Also, the fluorescence slope in assay [4] is -0.463 (inactive). Moreover, the NADPH fluorescence slope in assay [5] was -3.5e-05 (inactive). In addition, the slope in assay [6] was 0.00496 (inactive).
On to `COc1cc2nc(SCC(=O)NC3CC3)n(CCC3=CCCCC3)c(=O)c2cc1OC`, for which the cell count in assay [1] stood at 688. The inhibition is -4% (inactive) in assay [1], -35.1% (inactive) in assay [3], 14.1% (inactive) in assay [7] and 24.7% (inactive) in assay [8]. The inhibition of aggregation in assay [2] is 0.8% (inactive). The nuclei count came out at 101% in assay [2] and 108% in assay [3]. Besides, the fluorescence slope in assay [4] is -0.427 (inactive). Further, the NADPH fluorescence slope in assay [5] is -4e-06 (inactive). In assay [6], the slope was 0.00342 (inactive).
Regarding `Cc1nc2c(C(=O)O)cnn2c(C)c1Cc1ccccc1F`, in assay [1], the cell count is 606. Also, the inhibition in assay [1] is -12.2% (inactive); in assay [3] it was -44.9% (inactive); in assay [7] it was -2.88% (inactive); in assay [8], -3.96% (inactive). Also, the inhibition of aggregation in assay [2] is 11.2% (inactive). Further, the nuclei count worked out at 77.3% in assay [2] and 105% in assay [3]. Further, the fluorescence slope in assay [4] was -0.406 (inactive). The NADPH fluorescence slope in assay [5] was 4.6e-06 (inactive). The slope in assay [6] is 0.00393 (inactive).
With `COc1ccc(-c2ccc(=O)n(Cc3cc(=O)n4ccccc4n3)n2)cc1`, the cell count in assay [1] turned out to be 789. Besides, the inhibition in assay [1] is -6.4% (inactive); in assay [3] it was -101% (inactive); in assay [7], 7.67% (inactive); in assay [8], 12.2% (inactive). Besides, in assay [2], the inhibition of aggregation was -19.1% (inactive). The nuclei count in assay [2] is 99.5%; in assay [3], 140%. In assay [4], the fluorescence slope was -0.108 (inactive). The NADPH fluorescence slope in assay [5] is -3.8e-05 (inactive). Besides, the slope in assay [6] is 0.00509 (inactive).
As for `COc1ccc(N(C(=O)c2ccco2)C(C(=O)NC2CCCC2)c2ccc(N(C)C)cc2)cc1OC` (centres undefined), the cell count in assay [1] worked out at 596. Besides, the inhibition was -18.8% (inactive) in assay [1], -96.5% (inactive) in assay [3], 3.23% (inactive) in assay [7] and 27.3% (inactive) in assay [8]. In addition, the inhibition of aggregation in assay [2] is -35.5% (inactive). The nuclei count in assay [2] came out at 116%; in assay [3], 109%. Further, in assay [4], the fluorescence slope is -0.48 (inactive). Also, the NADPH fluorescence slope in assay [5] is 3.2e-05 (inactive). In addition, the slope in assay [6] was 0.00496 (inactive).
For the compound `O=C(Nc1ccc(Cl)c(C(F)(F)F)c1)N1CCCC(O)C1` (centres undefined), the cell count in assay [1] came out at 356. Further, the inhibition in assay [1] is 4.5% (inactive); in assay [3], -50.8% (inactive); in assay [7], 1.7% (inactive); in assay [8], -22.3% (inactive). Moreover, in assay [2], the inhibition of aggregation is -4.8% (inactive). The values for the nuclei count in assay [2] and in assay [3] were 106% and 107%, respectively. Moreover, the fluorescence slope in assay [4] is -0.453 (inactive). For the same compound, the NADPH fluorescence slope in assay [5] is 2.2e-05 (inactive). Besides, in assay [6], the slope was 0.00599 (inactive).
Regarding `O=C(CCN1C(=O)c2ccccc2C1=O)N1CCN(C(=O)c2ccccc2)CC1`, the cell count in assay [1] worked out at 548. Moreover, the inhibition in assay [1] is 2.5% (inactive); in assay [3] it was -145% (inactive); in assay [7] it was 9.17% (inactive); in assay [8], 19.5% (inactive). Moreover, the inhibition of aggregation in assay [2] was 7.3% (inactive). Moreover, the nuclei count was determined as 98.2% in assay [2] and 118% in assay [3]. Further, the fluorescence slope in assay [4] is -0.491 (inactive). The NADPH fluorescence slope in assay [5] is -4.1e-05 (inactive). The slope in assay [6] was 0.00673 (inactive).
On to `Cc1ccccc1Nc1nc(N)nc(CSCc2c(C)noc2C)n1`, for which the cell count in assay [1] amounted to 347. The inhibition in assay [1] was -15.8% (inactive); in assay [3], -16.2% (inactive); in assay [7], -21.3% (inactive); in assay [8], -33.2% (inactive). The inhibition of aggregation in assay [2] was -2.4% (inactive). In addition, the figures for the nuclei count in assay [2] and in assay [3] were 93.8% and 117%, respectively. Besides, in assay [4], the fluorescence slope was -0.361 (inactive). In addition, the NADPH fluorescence slope in assay [5] was -5.1e-05 (inactive). Besides, the slope in assay [6] was 0.00597 (inactive).
As for `COc1ccc(NC(=O)C(C)NS(=O)(=O)c2ccc(NC(C)=O)cc2)cc1Cl` (centres undefined), the cell count in assay [1] stood at 788. Also, the inhibition was 2.8% (inactive) in assay [1], 6.9% (inactive) in assay [3], 12.1% (inactive) in assay [7] and 7.34% (inactive) in assay [8]. Moreover, the inhibition of aggregation in assay [2] is -14.8% (inactive). For the same compound, the nuclei count turned out to be 105% in assay [2] and 113% in assay [3]. In addition, the fluorescence slope in assay [4] was -0.34 (inactive). The NADPH fluorescence slope in assay [5] was 2.4e-05 (inactive). In addition, the slope in assay [6] was 0.00739 (inactive).
Take `CC(=O)OC(C(=O)NC1CCCCC1)c1ccncc1` (centres undefined): in assay [1], the cell count came out at 614. The inhibition was -8.1% (inactive) in assay [1], -147% (inactive) in assay [3], 8.21% (inactive) in assay [7] and 13.3% (inactive) in assay [8]. Moreover, the inhibition of aggregation in assay [2] was -3.6% (inactive). In addition, the nuclei count is 105% in assay [2] and 107% in assay [3]. Moreover, in assay [4], the fluorescence slope is -0.498 (inactive). Moreover, the NADPH fluorescence slope in assay [5] is -3e-05 (inactive). Also, the slope in assay [6] is 0.00464 (inactive).
In the case of `CCCCOC(=O)Cn1c(=O)oc2ccc(C)cc21`, the cell count in assay [1] was 741. The inhibition in assay [1] is -5.8% (inactive); in assay [3], -96.5% (inactive); in assay [7], -5.21% (inactive); in assay [8], 7.21% (inactive). Besides, the inhibition of aggregation in assay [2] is 3.3% (inactive). Besides, the results for the nuclei count in assay [2] and in assay [3] were 38% and 109%, respectively. Moreover, the fluorescence slope in assay [4] is -0.589 (inactive). Besides, the NADPH fluorescence slope in assay [5] was -4.7e-05 (inactive). For the same compound, the slope in assay [6] is 0.00659 (inactive).
Consider `Cc1ccc(Br)cc1S(=O)(=O)N1CCN(c2ccccc2)CC1`, for which the cell count in assay [1] amounted to 391. Further, the inhibition in assay [1] is -2.2% (inactive); in assay [3], -51.5% (inactive); in assay [7] it was 5.17% (inactive); in assay [8] it was 31.3% (inactive). Besides, the inhibition of aggregation in assay [2] was -16% (inactive). For the same compound, the nuclei count was 108% in assay [2] and 129% in assay [3]. The fluorescence slope in assay [4] was -0.463 (inactive). The NADPH fluorescence slope in assay [5] is -1.8e-05 (inactive). The slope in assay [6] is 0.0036 (inactive).
On to `CCCC(=O)Nc1cc(C)c2c(=O)oc3ccccc3c2n1`, for which the cell count in assay [1] was 627. For the same compound, the inhibition is -24.4% (inactive) in assay [1], -37.2% (inactive) in assay [3], -9.8% (inactive) in assay [7] and -24.7% (inactive) in assay [8]. Also, the inhibition of aggregation in assay [2] is -6.5% (inactive). The nuclei count in assay [2] stood at 97.4%; in assay [3], 121%. Besides, the fluorescence slope in assay [4] was -0.447 (inactive). Moreover, the NADPH fluorescence slope in assay [5] is -7.8e-05 (inactive). The slope in assay [6] was 0.0057 (inactive).
As to `C/C=C/COC(=O)c1[nH]c2c(c1C)C(=O)CC(c1ccc(N(C)C)cc1)C2` (centres undefined), in assay [1], the cell count is 699. Also, the inhibition in assay [1] was 1.8% (inactive); in assay [3], -46.6% (inactive); in assay [7], -29.1% (inactive); in assay [8], -68.7% (inactive). Moreover, the inhibition of aggregation in assay [2] was 14.4% (inactive). The nuclei count in assay [2] was determined as 79.6%; in assay [3] it was 115%. Also, the fluorescence slope in assay [4] was -0.543 (inactive). Moreover, the NADPH fluorescence slope in assay [5] is -2.2e-05 (inactive). For the same compound, the slope in assay [6] is 0.00679 (inactive).

Values taken from PubChem BioAssay.
